Experimental data from PubChem BioAssay AID1209 (Sanford-Burnham Center for Chemical Genomics, 2008).
Among all 190,000 compounds or so, about 810 (0.43%) were called active. What follows is part of a selection rich in actives, with near analogues and random picks from the rest. Values without a mark were called inactive. Rule as the data show it: active = inhibition above about 50%; inactive = the rest.

target: Mannose-6-phosphate isomerase (Homo sapiens) (UniProt P34949); experiment: MPI enzyme activity inhibition – biochemical, fluorescence intensity, coupled assay, primary screen (AID 1209); details: purified PMI enzyme, at 20 µM, active compounds read high;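 also: plate controls were DMSO vehicle for no effect and wells lacking substrate for full effect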
Sequence (P34949 whole entry, looked up): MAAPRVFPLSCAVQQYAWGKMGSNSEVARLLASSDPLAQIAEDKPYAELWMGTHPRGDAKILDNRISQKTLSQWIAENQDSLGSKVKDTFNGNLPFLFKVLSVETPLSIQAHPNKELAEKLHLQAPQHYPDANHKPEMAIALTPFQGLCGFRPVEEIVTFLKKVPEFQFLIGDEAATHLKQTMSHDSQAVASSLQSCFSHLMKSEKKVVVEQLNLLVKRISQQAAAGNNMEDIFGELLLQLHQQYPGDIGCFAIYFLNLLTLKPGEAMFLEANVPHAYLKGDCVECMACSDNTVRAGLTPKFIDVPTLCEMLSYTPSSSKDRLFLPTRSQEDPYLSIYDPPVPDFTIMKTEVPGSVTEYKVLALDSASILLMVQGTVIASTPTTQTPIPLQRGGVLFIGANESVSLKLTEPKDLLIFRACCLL

Structure (SMILES)	inhibition
Cc1ccc2c(c1)n([O-])c1c([n+]2=O)CCCC1	17.7%
Cc1[nH]nc2c1C(c1ccco1)C(C#N)=C(N)O2 (stereo not given)	-18%
O=C(CCN1CCC(c2ccccc2)C1)c1ccc2c(c1)OCCO2 (stereo not given)	47.6%
Cc1ccc(-n2c(=S)[nH]c3sc4c(c3c2=O)CCc2ccccc2-4)cc1	10.4%
Cc1nc(NC(=O)c2ccccc2)sc1-c1csc(Nc2cccc(Cl)c2)n1	0.6%
Cc1cccnc1Nc1nc(-c2ccc(O)c(O)c2)cs1	52.3% (active)
Cc1[nH]n(-c2cccc3ccccc23)c(=O)c1C=Nc1ccc2[nH]c(=O)[nH]c2c1	14.6%
O=C(CCc1ccc(S(=O)(=O)N2CCOCC2)cc1)N/N=C/c1cccc(O)c1	11.1%
NNC(=O)CNc1cccc(Cl)c1	-2.4%
Cc1ccc(-n2c(C)n[nH]c2=S)cc1	11.4%
CCOc1ccc(NC(=O)N2CCC(c3nc4ccccc4[nH]3)CC2)cc1	-14.1%
Cn1c(=O)c(=O)n(C)c2cc(S(=O)(=O)N3CCC(Cc4ccccc4)CC3)ccc21	0.3%
Clc1ccccc1Sc1cnc2ccccc2n1	0.9%
COC(=O)c1c(-c2ccccc2)csc1NC(=O)C1CC=CCC1C(=O)O (stereo not given)	-6.8%
CC1=NC(C(F)(F)F)(C(F)(F)F)C2=C(CC(C)(C)CC2=O)N1Cc1ccco1	6%
CCOc1cccc(OCCOCCOc2ccccc2C(C)=O)c1	4.1%
Cc1ccc(N(C(C)C(=O)Nc2c(C)n(C)n(-c3ccccc3)c2=O)S(C)(=O)=O)cc1C (stereo not given)	-4.4%
Cc1ccc(C(=O)CC(=O)c2cc(Cl)ccc2O)cc1	-10.2%
CC(NC(=O)COC(=O)c1ccco1)c1ccccc1 (stereo not given)	6.4%
Cc1ccc(/C=C2\SC(=S)N(Cc3ccccc3)C2=O)o1	18.3%
Cc1ccc(NC(=O)CSc2nnc(C)c(=O)n2N)c(C)c1	76.6% (active)
CCOC(=O)c1sc(NC(=O)c2cc(-c3ccc(C)cc3)nc3ccccc23)c(C#N)c1C	67.7% (active)
COc1ccc(OC)c(-n2nnnc2SCC(=O)Nc2ccc3c(c2)OCCO3)c1	14.4%
O=S(=O)(Nc1ccc(N2CCCCC2)cc1)c1ccccc1	17%
CCOC(=O)N1CCN(C(=O)c2ccc(S(=O)(=O)NCc3ccco3)cc2)CC1	-4.2%

Structure (SMILES)	inhibition
Brc1cccc(-c2n[nH]c(-c3ccccc3)n2)c1	18.9%
O=[N+]([O-])c1cc2oc3c(c2c(C=NCc2ccccc2)c1O)CCCC3	6.3%
CC(NC(=O)c1sc2cc([N+](=O)[O-])ccc2c1Cl)C(C)(C)C (stereo not given)	57.2% (active)
Cc1nc2c(C(=O)NCc3ccccc3)c[nH]n2c(=O)c1Cl	12.3%
CCOc1cccc(CNc2ccc(O)cc2)c1OCc1ccc(Cl)cc1	53.9% (active)
O=C1NCCCC2c3c(cc(Br)c(O)c3Br)OC12N1CCCCC1 (stereo not given)	24.7%
Oc1ccc2ccccc2c1/C=N/c1nc2c(s1)CCCC2	45.8%
CCOc1cc(NC(=S)NCCCOC)c(OCC)cc1NC(=O)c1cccs1	17.4%
CCOC(=O)c1c(C)oc2c1c(C=NCc1ccccn1)c(O)c1ccccc12	62.5% (active)
CNS(=O)(=O)c1cnccc1N1CCN(C)CC1	9.4%
O=C1C(=O)c2c(C(=O)c3ccccc3)coc2-c2ccccc21	73.4% (active)
COc1ccccc1/C=C/C(=O)Nc1cccc(S(=O)(=O)NC2=NCCCCC2)c1	-3.7%
COc1ccc(C(=O)COC(=O)c2cccnc2Cl)c(OC)c1	0.1%
Cc1cc2nn(-c3cccc4ccccc34)nc2cc1NC(=O)c1cccs1	12.3%
Cc1ccc(NCCC(=O)c2cccc([N+](=O)[O-])c2)c(C)c1	55.7% (active)
CCCN1CCC(NC(=O)CCc2nnc(Cc3cc(OC)ccc3OC)o2)CC1	7.2%
O=[N+]([O-])c1ccccc1-c1ccc(/C=N/n2cnnc2)o1	20.4%
COc1ccccc1NC(=S)Nc1cccc2cnccc12	69.6% (active)
C/C(=C\C(=O)c1cccnc1)Nc1ccc(O)cc1	42.8%
O=[n+]1c2c(n([O-])c3cc(F)ccc31)CCCC2	5.7%
COc1ccccc1-c1nnc(NC(=O)C(C)Sc2nncn2C)s1 (stereo not given)	-2.1%
O=C(Nc1ccnc(-c2cccnc2)n1)c1ccc(F)cc1	5%
COc1ccc(OCC(=O)O/N=C(\N)Cc2cccs2)cc1	3.7%
S=C(c1ccc(-c2cc(Cl)ccc2Cl)o1)N1CCOCC1	11.6%
O=c1c2ccccc2sn1-c1ccc(S(=O)(=O)N2CCCC2)cc1	42.4%

Structure (SMILES)	inhibition
CN=c1scc(-c2cccs2)n1/N=C/c1ccccc1O	5.2%
Cc1ccc(/C=N/n2c(C)nnc2C)cc1	3.6%
CC(C)[C@H]1CN=C2N(CCNC(=O)CCC3CCCCC3)[C@H](Cc3ccc(O)cc3)CN21	65.2% (active)
CCOC(=O)Cc1csc(NC(=O)c2cc(=O)c3ccccc3o2)n1	-7.8%
COc1ccc([C@H](C)NC[C@H](O)c2ccc(O)c(NC=O)c2)cc1	0.1%
COc1ccc(NC(=O)c2ccc3nccnc3c2)cc1	-5.2%
Nc1cccc2cnccc12	68.5% (active)
COc1ccc(N2C(=O)CN(Cc3cc(OC)c(OC)c(OC)c3)C2=S)cc1	-2.4%
O=C(C[n+]1cccc(CO)c1)Nc1nc2ccccc2s1	-3.4%
Cc1cc(C)nc(N2CCCC(C(=O)Nc3nnc(C)s3)C2)n1 (stereo not given)	-13.6%
Cc1cc(C)n(-c2ccc(C(=O)Nc3cccc(S(=O)(=O)N(C)C)c3)cc2)n1	5.5%
COc1ccc(/C=N\NC(=O)COc2ccc(C(C)(C)C)cc2)cc1Cn1nc(C)cc1C	-2.3%
CC(=O)N1CCN(C(=S)c2ccc(-c3ccc(Cl)cc3)o2)CC1	63.9% (active)
Cc1cc(C)n2nc(C(=O)OCCOc3ccc(Br)cc3)nc2n1	7.1%
Cn1c(SCC(=O)N2CCOCC2)nnc1-c1cccc(NC(=O)c2ccccc2F)c1	2.1%
O=C(CN1C(=O)COc2ccccc21)NCCCN1CCN(Cc2ccccc2)CC1	4.6%
COc1cc(/C=N/Nc2ccccn2)ccc1OCC(C)C	-6.3%
COc1ccc(CCNC(=O)C2CC(=O)N(CCc3ccccc3)C2)cc1OC (stereo not given)	0%
O=C(Cc1ccc([N+](=O)[O-])cc1)Nc1cccc(C(F)(F)F)c1	23.4%
O=C1CCC([N+](=O)[O-])C(c2cccc3ccccc23)N1 (stereo not given)	101% (active)
Cc1cc(C)nc(-n2nc(C)cc2NC(=O)c2cccc(S(=O)(=O)N3CCCCC3)c2)n1	15.9%
CCC(C)(C)n1nnnc1C(c1cc2cc(C)ccc2[nH]c1=O)N1CCCc2ccccc21 (stereo not given)	44.4%
c1ccc(-c2nnc(CSc3nncs3)o2)cc1	16.2%
CC(/C=N/NC(=O)CSc1nc(C)cc(C)n1)=C\c1ccccc1	16.1%
CC1=CC(C)(C)Nc2ccc(OC(=O)CN3C(=O)c4cccc5cccc(c45)C3=O)cc21	53.4% (active)

Structure (SMILES)	inhibition
Clc1ccc(CSc2ncn[nH]2)cc1	7.1%
Cc1cc(N/N=C/c2ccc(Cl)cc2Cl)nc(NCc2ccccc2)n1	20.3%
COc1cc(/C=C2\NC(=S)N(C)C2=O)ccc1O	-2.1%
CCOc1ccc(NC(=O)CSc2nnc(-c3ccccn3)n2C)cc1	2.1%
O=C(COC(=O)c1cc(Cl)ccc1Cl)NCCN1C(=O)CSC1=O	0.7%
COc1ccc(-n2c(=S)[nH]c3c(sc(=S)n3-c3ccccc3)c2=O)c(OC)c1	62.6% (active)
O=C(Nc1ccccc1OC(F)F)c1ccc(F)cc1	109% (active)
O=C(NCc1ccccc1)c1cccc(OCC(=O)N2CCN(C(=O)c3ccco3)CC2)c1	2%
CCOC(=O)c1sc(=S)n(-c2cc(OC)ccc2OC)c1N	65.3% (active)
O=[N+]([O-])c1ccc(Sc2n[nH]c(-c3ccccc3)n2)nc1	16.5%
COc1ccccc1/C=N/Nc1nncc2ccccc12	2.9%
COc1ccc(NC(=O)C(C)Oc2ccc(/C(C)=N\O)cc2)cc1 (stereo not given)	-0.3%
CCOC(=O)/C(C)=C1\NC(C)(C)Cc2ccccc21	94.7% (active)
CCOc1cc(C2C(C(=O)O)c3cc(OCC)c(OCC)cc3C(=O)N2C)ccc1O (stereo not given)	6%
CC(=O)Nc1cc(OC(C)=O)c2nonc2c1OC(C)=O	83.9% (active)
Cn1c(SCC(=O)N=Nc2c(O)[nH]c3ccccc23)nc2ccccc21	3.1%
Cc1ccc2sc(C)[n+](CCC(C)S(=O)(=O)[O-])c2c1 (stereo not given)	1%
CCOc1cc(/C=C2/C(=O)N(c3ccccc3)N=C2C)ccc1OC(=O)c1cccs1	13.1%
CCCC(=O)C1=C(O)C(c2cccc(Oc3ccccc3)c2)CCC1=O (stereo not given)	-21%
CCOC(=O)c1sc(/N=C/N(C)C)nc1C	-4.1%
CCOC(=O)C1=C(C)N(C)C(=O)NC1c1c(C)nn(-c2ccccc2)c1C (stereo not given)	-0.2%
O=C1/C(=C/c2cccc([N+](=O)[O-])c2)CCc2ccccc21	14.1%
COc1ccc(CC(NC(C)=O)C(=O)NC2CCN(C(=O)NCc3ccccc3)CC2)cc1OC (stereo not given)	-4.4%
CCSc1nnc2nc(C)cc(C)n12	7.6%
COc1ccc(C(O)Cc2nc3ccccc3n2C)cc1OC (stereo not given)	-8.6%
